Measured values from PubChem BioAssay (NCATS).
Records with an inconclusive call do not appear. Calls of active or inactive are those of the source. Calls come from the whole dose curve; as a rule, active = well fitted inhibition curve with a large enough effect; inconclusive = small, poorly fitted or top-dose-only effect; inactive = flat fitted curve, though single readings scatter.

Assays:
Test in all cases: qHTS profiling for inhibitors of Plasmodium falciparum proliferation (AID 504749); note: nearly all actives have a fitted effect of over 60% in size
Settings in all cases: P. falciparum in erythrocytes, SYBR Green DNA, 72 h; series mostly up to 28.7 µM
CP192 = tested on: CP192
Procedure, shortened: (§1)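 P. falciparum-infected erythrocytes (0.3% parasitemia, 2.5% hematocrit final) were exposed to compounds for 72 h at 37 C in 5% CO2, then lysed with SYBR Green buffer overnight at room temperature; parasite DNA fluorescence was normalized to artemisinin and DMSO controls.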

CP194 = tested on: CP194
Procedure, shortened: as §1

CP201 = tested on: CP201
Procedure, shortened: as §1

CP203 = tested on: CP203
Procedure, shortened: as §1

CP211 = tested on: CP211
Procedure, shortened: as §1

CP215 = tested on: CP215
Procedure, shortened: as §1

CP217 = tested on: CP217
Procedure, shortened: as §1

CP237 = tested on: CP237
Procedure, shortened: as §1

CP238 = tested on: CP238
Procedure, shortened: as §1

CP247 = tested on: CP247
Procedure, shortened: as §1

Measured: Potency

ClC1C(Cl)C(Cl)C(Cl)C(Cl)C1Cl (centres undefined)
inactive: all assays above

O=CC=O
inactive: all assays above

[N-]=[N+]=CC(=O)OCC(N)C(=O)O (centres undefined)
inactive: all assays above

CC(C)(O)C1C2OC(=O)C1C1(O)CC3OC34C(=O)OC2C14C (centres undefined)
inactive: all assays above

O=[N+]([O-])C(Br)(CO)CO
inactive: all assays above

C=CCN(C1=NCCN1)c1c(Cl)cccc1Cl
inactive: all assays above

CC(=O)O[C@H]1CC[C@H]2[C@@H]3CCC4=CC(=O)CCC4=C3C=C[C@]12C
inactive: all assays above

O=[N+]([O-])c1cc(I)c(O)c(I)c1
inactive: all assays above

CCCCCl
inactive: all assays above

O=[N+]([O-])c1ccccc1
inactive: all assays above

CC(C)CCON=O
inactive: all assays above

O=C(NCNC(=O)NC1C(=O)NC(=O)N1CO)NC1C(=O)NC(=O)N1CO (centres undefined)
inactive: all assays above

O=C/C=C/c1ccccc1
inactive: all assays above

ClC(Cl)(Cl)Cl
inactive: all assays above

O=c1[nH]cc(N(CCCl)CCCl)c(=O)[nH]1
inactive: all assays above

CCCC(C)(COC(N)=O)COC(=O)NC1CC1 (centres undefined)
inactive: all assays above

S=C(S)N1CCNCC1
inactive: all assays above

Clc1ccc(Cl)cc1
inactive: all assays above

CCCCCCCCOC(=O)c1ccccc1C(=O)OCCCCCCCC
inactive: all assays above

O=[N+]([O-])c1ccc(F)c([N+](=O)[O-])c1
inactive: all assays above

C=CCN1CC[C@]23c4c5ccc(O)c4O[C@H]2[C@@H](O)C=C[C@H]3[C@H]1C5
not listed: CP247
inactive: all other assays above

CCC(C)(S(=O)(=O)CC)S(=O)(=O)CC
inactive: all assays above

CC[N+](C)(CC)CCOC(=O)C(O)(c1ccccc1)c1ccccc1
inactive: all assays above
